IL1B NFkB inh = blocks IL-1B driven NFkB nuclear translocation in HUVEC cells. inhibition, % at 2 µM. HUVEC IL-1B NFkB p65 nuclear translocation imaging. 94,000 tested, 0.43% active;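 active means inhibition above about 30% together with a positive call from visual inspection of the well image, limit read from the data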;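 further: nuclear over cytoplasmic p65 intensity ratio measured by imaging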
Smad3 FoxH1 inh = inhibitors of human Smad3 transcription factor binding; 88,000 tested, 0.29% active; TR-FRET Smad3/Dy647-FoxH1 peptide binding, europium anti-His; inhibition, % at 25 µM; P84022;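 active means compounds that reduce the energy-transfer binding signal between the protein and its labelled peptide by more than half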
Target sequence (P84022 whole entry, looked up): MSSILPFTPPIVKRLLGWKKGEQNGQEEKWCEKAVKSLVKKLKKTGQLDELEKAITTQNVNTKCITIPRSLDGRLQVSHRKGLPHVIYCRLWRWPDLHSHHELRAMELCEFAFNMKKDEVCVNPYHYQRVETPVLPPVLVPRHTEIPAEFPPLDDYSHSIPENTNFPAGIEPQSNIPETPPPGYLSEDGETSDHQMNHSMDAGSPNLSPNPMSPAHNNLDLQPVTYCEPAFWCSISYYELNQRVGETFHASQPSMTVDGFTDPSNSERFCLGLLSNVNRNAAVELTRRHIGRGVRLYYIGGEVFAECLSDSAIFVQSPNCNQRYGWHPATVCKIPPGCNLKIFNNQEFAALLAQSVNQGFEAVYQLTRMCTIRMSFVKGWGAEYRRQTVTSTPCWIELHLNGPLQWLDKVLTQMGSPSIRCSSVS
NFkB transloc pot = enhances IL-1B driven NFkB nuclear translocation; HUVEC IL-1B NFkB p65 nuclear translocation imaging; activation, % at 2 µM; 94,000 tested, 0.3% active; AID 819;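 active means activation above 40%, about the mean plus 3 SD, also judged a hit on visual image review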;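 further: percent activation is computed from the nuclear over cytoplasmic p65 intensity ratio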
IL1B cytotox = toxic to HUVEC cells under IL-1B stimulation; HUVEC cell count loss, Hoechst imaging, IL-1B stimulated; cell count reduction, % at 2 µM; 94,000 tested, 0.41% active; AID 845;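 active means cell count reduction more than 3 SD above the screen-wide mean, cut at about 70% in these data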
Large screens that a line does not name were inactive. An excerpt weighted towards active compounds, which were near 1.2% of everything screened.

CC(=O)Nc1ccc(NC(=O)CSCCc2ccccn2)cc1	IL1B NFkB inh 48.6
N[C@@H](CSCc1ccccc1)C(=O)O	none (no result: IL1B NFkB inh, NFkB transloc pot, IL1B cytotox)
O=C(COC(=O)c1ccccc1C(=O)c1ccc(Cl)c([N+](=O)[O-])c1)NC1CCCCCC1	IL1B NFkB inh 83.4 (no result: Smad3 FoxH1 inh)
COc1ccc2nc(SCC(=O)N3CCN(c4ccccc4F)CC3)c(C#N)cc2c1	IL1B NFkB inh 46
Cc1cc(C(=O)O)cc(S(=O)(=O)N2CCOCC2)c1C	none
O=C(O)c1c2c(c(O)c3c1CN(C1CCCCC1)CO3)OCN(C1CCCCC1)C2	Smad3 FoxH1 inh 62 (no result: IL1B NFkB inh, NFkB transloc pot, IL1B cytotox)
CN(CCC#N)C(=O)c1ccc(CNS(=O)(=O)c2ccc(F)cc2)cc1	IL1B NFkB inh 100, IL1B cytotox 86
O=C(CCN1CCc2ccccc2C(c2ccccc2)C1)c1ccc2c(c1)OCCO2 (stereo not drawn)	IL1B NFkB inh 34
CCOc1ccc(/C(O)=C2/C(=O)C(=O)N(c3nc(C)c(C)s3)C2c2ccco2)cc1 (stereo not drawn)	IL1B NFkB inh 45.9
O=C(CSc1nnc(-c2ccccc2)o1)OCc1ccccc1	NFkB transloc pot 69 (no result: Smad3 FoxH1 inh)
CC(c1ccccc1)n1cc(C(=O)NCC2CCCO2)nn1 (stereo not drawn)	none
CCSc1nc2ccccc2n1C(=O)/C=C\c1ccc(OC)c(OC)c1	IL1B NFkB inh 89.9 (no result: Smad3 FoxH1 inh)
COC(=O)c1cc2c(cc1NC(=O)CSCCc1ccccn1)OCO2	none (no result: IL1B NFkB inh, NFkB transloc pot, IL1B cytotox)
Cc1cccc2nc(Cn3c(=O)n(CCC(=O)NCc4ccco4)c(=O)c4ccccc43)cc(=O)n12	none (no result: IL1B NFkB inh, NFkB transloc pot, IL1B cytotox)
Cc1cc(C)c(C#N)c(SCSCc2ccccc2)n1	none
COCCNC(=S)N/N=C/c1ccccc1C(=O)O	none (no result: Smad3 FoxH1 inh)
CCN1CCCCC(=N/O)/C(=N\O)CCCC1	none (no result: IL1B NFkB inh, NFkB transloc pot, IL1B cytotox)
O=C(NCC1CCCO1)c1ccc(C(=O)NCC2CCCO2)cc1 (stereo not drawn)	none
CCOC(=O)C1CCN(C(=O)c2cccc(Cl)c2)CC1	none
O=C(O)[C@@H]1[C@H](C(=O)NCc2ccncc2)[C@@H]2C=C[C@H]1O2	none (no result: IL1B NFkB inh, NFkB transloc pot, IL1B cytotox)
COc1ccc(S(=O)(=O)N(C)CC(=O)NC2CCCCC2)cc1Cl	none
CC1CCN(C(=O)CSc2nnc(CNc3ccc(F)cc3)n2Cc2ccco2)CC1	IL1B NFkB inh 32, IL1B cytotox 84
CC1(C)[C@@H]2CC[C@@](C)(C2)[C@@H]1OC(=O)c1ccccc1C(=O)O	none (no result: IL1B NFkB inh, NFkB transloc pot, IL1B cytotox)
CC1CN(C(=O)c2scc3c2OCCO3)CC(C)O1 (stereo not drawn)	IL1B NFkB inh 80, IL1B cytotox 93
C[C@@H]1CC[C@H]2[C@H](C)[C@@H]3[C@@H](C[C@H]4[C@H]5CC=C6C[C@@H](O)CC[C@]6(C)[C@@H]5C[C@@H](O)[C@]34C)N2C1	none (no result: IL1B NFkB inh, NFkB transloc pot, IL1B cytotox)
c1ccc(B2OC[C@@H]3OB(c4ccccc4)O[C@H]([C@@H]4COB(c5ccccc5)O4)[C@H]3O2)cc1	none (no result: IL1B NFkB inh, NFkB transloc pot, IL1B cytotox)
CN(C)[C@H]1C(=O)C(C(=O)NCN2CCCC2)=C(O)[C@@]2(O)C(=O)C3=C(O)c4c(O)cccc4[C@](C)(O)[C@H]3C[C@H]12	none (no result: IL1B NFkB inh, NFkB transloc pot, IL1B cytotox)
Clc1ccc(COn2nnc3ccccc32)c(Cl)c1	none
NC(=O)C1(N2CCCCC2)CCN(C2CC(=O)N(Cc3cccs3)C2=O)CC1 (stereo not drawn)	IL1B NFkB inh 32
NC(=O)/C=C\C(=O)Nc1cccc(C(F)(F)F)c1	IL1B cytotox 84 (no result: Smad3 FoxH1 inh)
C=C(CC(=O)O)C(=O)O (tested in a mixture with another compound)	Smad3 FoxH1 inh 87 (no result: IL1B NFkB inh, NFkB transloc pot, IL1B cytotox)
O=C(CCN1CCCCC1)NCC1OCCc2ccccc21 (stereo not drawn)	none
COc1ccc([C@@H](Nc2ccccn2)c2cc(C(C)(C)C)cc(C(C)(C)C)c2O)cc1	Smad3 FoxH1 inh 69 (no result: IL1B NFkB inh, NFkB transloc pot, IL1B cytotox)
CCCS(=O)(=O)N1CCC(C(=O)NC2CCCC(C)C2C)CC1 (stereo not drawn)	NFkB transloc pot 46 (no result: Smad3 FoxH1 inh)
O=C(NCC1OCCc2ccccc21)c1ccco1 (stereo not drawn)	NFkB transloc pot 53
